Screens: PubChem BioAssay, several laboratories
CR mimetic SO = yeast age-related superoxide inhibition as caloric restriction mimetic; superoxide response (% of plate mean), % at 10 µM; S. cerevisiae aged cells, superoxide DHE fluorescence; hits give low values; AID 2690; hit rate 0.18% among 330,000;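 active = superoxide response under a set limit, about three screen SD below normal, cut at about 65% in these data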;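 also: yeast aged for seven days with compound at 30 °C before DHE staining; 100% = average MFI of all compound-treated wells on the plate with controls excluded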
ATG4B inhibitor = inhibitors of human ATG4B cysteine protease; inhibition, % at 8.33 µM; ATG4B cleavage of LC3-PLA2, NBD-HPC fluorescence, 1 h; hit rate 0.51% among 340,000; AID 504462; Q9Y4P1; in the data active = inhibition above about 40%
GRK2 aptamer HTS = inhibitors of human GRK2 displacing RNA aptamer; P25098; AID 488847; inhibition of aptamer binding, % at 10 µM; hit rate 0.59% among 330,000; bead flow cytometry, FAM-aptamer displacement from GRK2;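 active = inhibition of aptamer binding above 40%, roughly 3 SD of noise, on plates passing a quality check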;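 also: median bead fluorescence of bound FAM aptamer so fluorescent compounds give negative values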
Target sequence (P25098 whole entry, looked up): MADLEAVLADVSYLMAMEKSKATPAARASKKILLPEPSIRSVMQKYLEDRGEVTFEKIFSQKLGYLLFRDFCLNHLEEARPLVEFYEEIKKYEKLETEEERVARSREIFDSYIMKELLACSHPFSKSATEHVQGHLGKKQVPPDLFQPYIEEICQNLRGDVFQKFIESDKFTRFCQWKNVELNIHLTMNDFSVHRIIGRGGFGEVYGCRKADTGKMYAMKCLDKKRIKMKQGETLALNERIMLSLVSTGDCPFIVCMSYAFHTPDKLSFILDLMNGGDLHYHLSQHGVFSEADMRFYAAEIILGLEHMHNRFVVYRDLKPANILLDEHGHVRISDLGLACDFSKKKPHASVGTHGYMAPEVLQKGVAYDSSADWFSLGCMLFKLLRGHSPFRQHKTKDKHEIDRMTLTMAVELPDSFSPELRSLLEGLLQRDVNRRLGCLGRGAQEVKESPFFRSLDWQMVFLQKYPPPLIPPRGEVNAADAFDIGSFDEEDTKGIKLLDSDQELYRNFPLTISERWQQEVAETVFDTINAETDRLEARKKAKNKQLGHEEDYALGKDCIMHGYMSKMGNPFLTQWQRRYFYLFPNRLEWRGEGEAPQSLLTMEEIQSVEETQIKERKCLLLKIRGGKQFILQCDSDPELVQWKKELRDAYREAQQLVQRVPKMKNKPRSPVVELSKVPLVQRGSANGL
Efflux pump inh = inhibitors of Candida antifungal efflux pumps expressed in yeast; S. cerevisiae Candida pump triplex, Nile Red efflux; inhibition, % at 10 µM; hit rate 0.44% among 330,000;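 active = plate passing quality check with inhibition over a set limit, or well fluorescence over plate mean plus 4 SD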;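 also: Nile Red retained in pooled yeast measured as flow cytometry median fluorescence; 0% = buffer negative control and 100% = Enniatin B positive control; higher means more Nile Red kept so more efflux inhibition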
GRK2 CP1 = human GRK2 inhibition confirmation, cherry pick 1 | shares compounds with GRK2 aptamer HTS | bead-bound GRK2, FAM-aptamer displacement, flow cytometry | aptamer displacement, % at 10 µM | hit rate 4% among 2,000;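 active = aptamer displacement above 40%, near three times the noise of non-fluorescent compounds, on plates passing quality checks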;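 also: negative values mostly reflect intrinsic compound fluorescence rather than true enhancement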
FAM quench CP1 = quenches fluorescent RNA aptamer, GRK2 hit artifact. shares compounds with GRK2 aptamer HTS. Carboxyfluorescein RNA aptamer on beads, flow cytometry quenching; hits give low values. fluorescence response (% of DMSO), % at 10 µM. 2,000 tested, under 10 active;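 active = compounds that quench the bead-bound fluorescent RNA probe, cutting fluorescence to under half of the solvent control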;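 also: counterscreen run without GRK2 so only probe quenching by compound is measured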
GRK2 confirm 2 = human GRK2 inhibition confirmation, cherry pick 2. 360 tested, under 10 active. inhibition of aptamer binding, % at 10 µM. shares compounds with GRK2 aptamer HTS. AID 504782. bead-bound GRK2, FAM-aptamer displacement, flow cytometry;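 active = inhibition of aptamer binding above 40%, about triple the noise seen with nonglowing compounds, on plates passing quality control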;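 also: negative values mostly come from compounds that fluoresce themselves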
FAM quench SP = aptamer fluorescence quenching in GRK2 counter-screen; AID 588494; shares compounds with GRK2 aptamer HTS; carboxyfluorescein RNA aptamer beads, flow cytometry quenching; hits give low values; fluorescence response vs DMSO, % at 10 µM; 360 tested, under 10 active;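 active = response vs DMSO under 50%, meaning signal dropped by over half, treated as fluorescence quencher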;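 also: labelled aptamer on streptavidin beads without GRK2 as a quench counter-screen; 100% = bead fluorescence of DMSO wells and lower means quenching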
Active calls of the source: *; / = no result given. Sampled rows, rich in hits. Any-hit rate of the full collection: about 1.6%.

SMILES	CR mimetic SO	ATG4B inhibitor	GRK2 aptamer HTS	Efflux pump inh	GRK2 CP1	FAM quench CP1	others
CC(=O)Oc1ccc(NC(=O)Cc2ccccc2)cc1	88	-6	0	0	/	/
CCN(C(=O)CSc1nnc(-c2cccc(F)c2)n1N)c1c(N)n(Cc2ccccc2)c(=O)[nH]c1=O	/	-6	/	/	/	/
Cn1c(CSCc2ccccc2)nnc1SCC(=O)Nc1nccs1	97	-5	50*	0	-2	96
Cc1cccc(N(CC(N)=O)S(C)(=O)=O)c1C	105	-4	23	0	2	97
COc1ccc(-c2nc(C(N)=O)c3[nH]c(=O)n(-c4cccc(C)c4)c3n2)c(OC)c1	102	-11	1	0	/	/
Cc1ccc2cccc(OCC(=O)N3CC(C)CC(C)C3)c2n1 (configuration not stated)	88	7	1	0	/	/
O=C(O)CC/C(=N/NC(=O)CNC(=O)c1ccc2c(c1)OCCO2)c1ccccc1	107	-9	1	0	1	103
CC(C)C(NC(=O)OCc1ccccc1)C(=O)N1CCOCCOCCOCC1 (configuration not stated)	85	-8	0	0	/	/
Cc1cc(NC(=O)CCC(=O)N(Cc2ccco2)C(C(=O)NC2CCCC2)c2ccccc2F)no1 (configuration not stated)	107	-1	0	0	/	/
Cc1c(NC(=O)c2ccco2)cccc1-c1nc2cccnc2s1	93	-5	46*	0	-1	98
COc1ccccc1NC(=O)c1ccccc1NC(=O)c1ccccc1C(=O)O	108	0	7	0	/	/
CCC(=O)N1c2ccc(S(=O)(=O)CCC(=O)NCc3cccs3)cc2CC1C (configuration not stated)	91	-3	0	0	/	/	GRK2 confirm 2=-9;FAM quench SP=101
CCN(Cc1ccc(Cl)s1)C(=O)c1cccc(OCc2c(C)noc2C)c1	99	-5	1	0	/	/
CSc1nc2sc3c(c2c(=O)n1C)CCC3	101	10	1	0	/	/	GRK2 confirm 2=-69;FAM quench SP=98
COc1ccc2c(c1)c1nnc(SCC(=O)N3C(C)CCCC3C)nc1n2C (configuration not stated)	111	-9	2	0	/	/
CC(OC(=O)c1ccc([N+](=O)[O-])s1)C(=O)NC1CCCCC1C (configuration not stated)	150	-7	33	0	2	96
CN=c1scc(C)n1/N=C/c1ccc2c(c1)OCO2	100	3	91*	0	-1	101
Cc1ccc(CONC(=O)c2cccc([N+](=O)[O-])c2)cc1	114	-5	43*	0	/	/	GRK2 confirm 2=-11;FAM quench SP=100
O=C(Nc1cccc(-c2ccc(N3CCOCC3)nn2)c1)c1ccccc1Cl	105	1	1	0	1	102
CCN(CC)CCNC(=O)c1ccc(NC(=O)C2CC(=O)N(c3ccc4c(c3)OCCO4)C2)cc1 (configuration not stated)	98	3	0	0	/	/
Cc1cccc2c1NC(=O)C2=O	/	0	/	/	/	/
CC1CCC(C#N)(N(C)C(=O)CSc2nnc(C3CC3)n2C2CC2)CC1 (configuration not stated)	100	-5	1	0	/	/
O=C(CCCN=C1NS(=O)(=O)c2ccccc21)Nc1ccc(Cl)cc1	99	-3	0	0	/	/
O=C(O)c1cccc(N/N=C/c2cc(Br)cc(Br)c2O)c1	97	22	0	0	/	/
COc1ccccc1Nc1nc2nonc2nc1N1CCC(C)CC1	104	0	2	0	/	/
SMILES	CR mimetic SO	ATG4B inhibitor	GRK2 aptamer HTS	Efflux pump inh	GRK2 CP1	FAM quench CP1	others
C=CCn1c(SCC(=O)NC)nc2sc3c(c2c1=O)CCC3	112	1	1	0	/	/	GRK2 confirm 2=17;FAM quench SP=99
COc1ccc2c(c1)c(=O)oc1cc(OCC(=O)N3CCC(C)CC3)ccc12	93	-6	47*	0	1	100
CC1Sc2ccc(S(=O)(=O)CCC(=O)NCc3ccc(Cl)cc3)cc2NC1=O (configuration not stated)	89	-5	48*	0	2	103	GRK2 confirm 2=31;FAM quench SP=98
CC(Oc1ccccc1)c1ccnn1S(C)(=O)=O (configuration not stated)	102	0	38	0	1	98
CCOCCCNC(=O)c1cccc(OC2CCN(S(C)(=O)=O)CC2)c1	101	-4	0	0	/	/
CCN(CC)Cc1csc(C(N)=O)c1	108	-8	14	0	-3	101
O=C(Nc1nncs1)C1CC(=O)N(C2CCCC2)C1 (configuration not stated)	83	-3	0	0	/	/
Cc1nnc(NC(=O)CSc2nnc(CC(=O)Nc3ccccc3C)n2C)s1	86	-3	0	0	/	/
O=C(Nc1ccccc1)c1ccc(NCCc2ccccc2)c([N+](=O)[O-])c1	95	-3	0	0	/	/
COc1cc(NC(=O)CSCc2ccc(Cl)cc2)c(C(=O)O)cc1OC	100	3	0	0	/	/
O=C(Nc1ccccc1N1CCCCC1)c1ccco1	107	11	49*	0	1	104
CCOc1ccc(NC(=O)CN(C)C(=O)COc2cccc3c2OC(C)(C)C3)cc1OCC	89	-4	98*	0	0	96
CCC(C)Nc1nc2c(c(=O)[nH]c(=O)n2C)n1CCC(C)C (configuration not stated)	110	-3	52*	0	0	101
CCCC(=O)NCc1ccc2c(c1)cc(C)n2C	101	5	22	0	/	/
O=[N+]([O-])c1ccc(N2CCN(c3ccc(Cl)nn3)CC2)cc1NC1CC1	105	-6	64*	0	-1	99
COc1ccccc1Oc1c(C)oc2c(CN3CCOCC3)c(O)ccc2c1=O	96	0	58*	0	3	99
COc1ccccc1NC(=O)c1ccccc1C(=O)Nc1ccccc1OC	98	-10	54*	0	/	/	GRK2 confirm 2=-10;FAM quench SP=101
Cc1ccccc1-c1cc(C(=O)NCc2cccs2)nn1CC1CC(c2cccc([N+](=O)[O-])c2)=NO1 (configuration not stated)	90	8	0	0	-1	111
O=Cc1c(NCc2ccc(Cl)cc2)c2ccccc2[nH]c1=O	101	-1	100*	0	4	94
CCN1CCN(C(=O)/C=C/c2ccc([N+](=O)[O-])cc2)CC1	93	4	0	0	/	/
